Test [1] can be described thus: small molecules captured by biotinylated probe aFSTL3 – biochemical, small-molecule microarray, fluorescence 635/667, stem cell growth factor project, primary screen (AID 1064).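 Further: measures binding of the biotinylated anti-FSTL3 antibody to printed compounds.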 Particulars: higher = more signal.
Test [2] is described as follows: binders from COS7 lysate, DM2A8 probe, primary screen, torsin A project, cell lysate, small-molecule microarray, fluorescence 635/667 (AID 1065). The conditions noted are these: higher = more signal, COS7 lysate expressing mutant human TOR1A.
Test [3] in a line: small molecules captured by biotinylated probe aFGF2 – biochemical, small-molecule microarray, fluorescence 635/667, stem cell growth factor project, primary screen (AID 1067).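 Further: measures binding of biotinylated aFGF2 protein to printed compounds on slides; z-score merges feature fluorescence and signal-to-noise across triplicate slides.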 The conditions noted are these: higher = more signal.
Test [4] is described as follows: small molecules captured by biotinylated probe aFGF10 – biochemical, small-molecule microarray, fluorescence 635/667, stem cell growth factor project, primary screen (AID 1071).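 Further: score merges 667 nm spot intensity and signal to noise from triplicate slides.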 Particulars: higher = more signal.
For test [5], the target named is Neurogenic locus notch homolog protein 2 (Homo sapiens) (UniProt Q04721). Briefly: small molecules binding Notch2 protein – biochemical, small-molecule microarray, 635 nm fluorescence, stem cell growth factors, primary screen (AID 1073). Particulars: higher = more signal.
In test [6] the target is Pro-neuregulin-1, membrane-bound isoform (Homo sapiens) (UniProt Q02297). Put plainly: small molecules binding neuregulin-1 protein – biochemical, small-molecule microarray, fluorescence 635/667, psychiatric disease protein project, primary screen (AID 1075).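 Further: score combines 667 nm spot fluorescence with signal to noise.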 Particulars: NRG1 binding, 635 nm fluorescence, higher = more signal.
For test [7], the system named is Neuregulin-1 EGF-like domain. Put plainly: small molecules binding NRG1 EGF domain – biochemical, small-molecule microarray, 635 nm fluorescence, primary screen (AID 1081).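 Further: binding of the protein to compounds printed on small-molecule microarray slides.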 The conditions noted are these: higher = more signal.
The nature of test [8]: FRG1 expression reporter modulators in myotubes – cell-based, C2C12 myotubes, firefly/Renilla luciferase, luminescence, FRG1 inhibition for FSHD, primary screen (AID 1084). The conditions noted are these: FRG1 promoter luciferase, higher = more signal, called active from +8 up or from −8 down.
Test [9] can be described thus: small molecules captured by biotinylated probe aFST – biochemical, small-molecule microarray, fluorescence 635/667, stem cell growth factor project, primary screen (AID 1086).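 Further: score merges 667 nm fluorescence with signal-to-noise of each printed compound spot.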 Particulars: higher = more signal.
The nature of test [10]: binders of probe aHhip on microarray, primary screen, stem cell growth factor project, biochemical, small-molecule microarray, fluorescence 635/667 (AID 1087).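 Further: score merges spot fluorescence at 667nm with spot signal to noise ratio.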 The conditions noted are these: higher = more signal.
Test [11] relates to PRMT1 (protein arginine N-methyltransferase 1). Briefly: small molecules binding arginine methyltransferase PRMT1 – biochemical, small-molecule microarray, 635 nm fluorescence, primary screen (AID 1088).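 Further: binding of Prmt1 protein to compounds spotted on small-molecule microarray slides.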 The conditions noted are these: higher = more signal.
Test [12] in a line: growth effects on S. cerevisiae YJM789 – YJM789 clinical isolate, OD600, 24 h, basal, primary screen (AID 1089).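 Further: growth of clinical yeast isolate S. cerevisiae YJM 789 seeded 1000 cells per well; test concentration not given here.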 The conditions noted are these: higher = more signal, called active from +8 up or from −8 down.
Test [13] in a line: S. pombe growth modifiers, basal conditions – strain 972, OD600, 24 h, no modulator, primary screen (AID 1090).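 Further: basal condition with compound alone and no growth modifier present; test concentration not given here.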 Particulars: S. pombe 972 growth, higher = more signal, called active from +8 up or from −8 down.
Test [14] in a line: budding yeast growth modifiers under rapamycin – strain BY4716, OD600, 96 h, primary screen (AID 1091). Further: test concentration not given here. The conditions noted are these: S. cerevisiae BY4716 + rapamycin, higher = more signal, called active from +8 up or from −8 down.
Test [15] concerns the target Torsin-1A-interacting protein 2 (Homo sapiens) (UniProt Q8NFQ8). Briefly: small molecules binding lysate-expressed LULL1 – cell lysate, human LULL1 lysate, 635/667 nm fluorescence, primary screen (AID 1092).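 Further: score merges per-feature 667 nm fluorescence with signal-to-noise.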 Particulars: small-molecule microarray, hLULL1 lysate binding, 635 nm fluorescence; higher = more signal.
Test [16] in a line: optical density change of DRC41 E. coli – strain DRC41, OD650, 24 h, E. coli filamentation project, primary screen (AID 1093).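 Further: MC1000 strain lacking acrAB efflux and sulA so SOS filamentation is blocked; test concentration not given here.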 Particulars: E. coli DRC41 growth, higher = more signal, called active from +8 up or from −8 down.
Test [17] is described as follows: probe aLefty2 binding to arrayed compounds – biochemical, biotinylated probe, 635/667 nm fluorescence, primary screen (AID 1094).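 Further: score merges spot fluorescence near 667 nm with spot signal-to-noise ratio.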 The conditions noted are these: small-molecule microarray, higher = more signal.
Test [18] relates to Noggin (protein binding on small-molecule microarray). Put plainly: small molecules binding Noggin protein – biochemical, 635/667 nm fluorescence, primary screen (AID 1095).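 Further: score merges 667 nm feature fluorescence with signal to noise over triplicate slides.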 The conditions noted are these: 635 nm fluorescence, higher = more signal.
Test [19] deals with Neurogenic locus notch homolog protein 3 (Homo sapiens) (UniProt Q9UM47). Briefly: small molecules binding NOTCH3 protein – biochemical, 635/667 nm fluorescence, primary screen (AID 1096). The conditions noted are these: small-molecule microarray, 635 nm fluorescence, higher = more signal.
The nature of test [20]: probe aEGFR binding to arrayed compounds – biochemical, biotinylated probe, 635/667 nm fluorescence, primary screen (AID 1097).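 Further: probe is a biotinylated anti-EGFR antibody binding compounds printed on slides; score combines fluorescence near 667 nm and signal to noise of each spot.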 Particulars: small-molecule microarray, higher = more signal.

The structures appear in SMILES notation. Several values for one entry are separate records, joined by “and”; a condition that tells them apart may be missing. Equal values may be shown once. Activity calls are given as the source filed them.

Sequence of Neurogenic locus notch homolog protein 3 (Homo sapiens) (Q9UM47 whole entry, looked up): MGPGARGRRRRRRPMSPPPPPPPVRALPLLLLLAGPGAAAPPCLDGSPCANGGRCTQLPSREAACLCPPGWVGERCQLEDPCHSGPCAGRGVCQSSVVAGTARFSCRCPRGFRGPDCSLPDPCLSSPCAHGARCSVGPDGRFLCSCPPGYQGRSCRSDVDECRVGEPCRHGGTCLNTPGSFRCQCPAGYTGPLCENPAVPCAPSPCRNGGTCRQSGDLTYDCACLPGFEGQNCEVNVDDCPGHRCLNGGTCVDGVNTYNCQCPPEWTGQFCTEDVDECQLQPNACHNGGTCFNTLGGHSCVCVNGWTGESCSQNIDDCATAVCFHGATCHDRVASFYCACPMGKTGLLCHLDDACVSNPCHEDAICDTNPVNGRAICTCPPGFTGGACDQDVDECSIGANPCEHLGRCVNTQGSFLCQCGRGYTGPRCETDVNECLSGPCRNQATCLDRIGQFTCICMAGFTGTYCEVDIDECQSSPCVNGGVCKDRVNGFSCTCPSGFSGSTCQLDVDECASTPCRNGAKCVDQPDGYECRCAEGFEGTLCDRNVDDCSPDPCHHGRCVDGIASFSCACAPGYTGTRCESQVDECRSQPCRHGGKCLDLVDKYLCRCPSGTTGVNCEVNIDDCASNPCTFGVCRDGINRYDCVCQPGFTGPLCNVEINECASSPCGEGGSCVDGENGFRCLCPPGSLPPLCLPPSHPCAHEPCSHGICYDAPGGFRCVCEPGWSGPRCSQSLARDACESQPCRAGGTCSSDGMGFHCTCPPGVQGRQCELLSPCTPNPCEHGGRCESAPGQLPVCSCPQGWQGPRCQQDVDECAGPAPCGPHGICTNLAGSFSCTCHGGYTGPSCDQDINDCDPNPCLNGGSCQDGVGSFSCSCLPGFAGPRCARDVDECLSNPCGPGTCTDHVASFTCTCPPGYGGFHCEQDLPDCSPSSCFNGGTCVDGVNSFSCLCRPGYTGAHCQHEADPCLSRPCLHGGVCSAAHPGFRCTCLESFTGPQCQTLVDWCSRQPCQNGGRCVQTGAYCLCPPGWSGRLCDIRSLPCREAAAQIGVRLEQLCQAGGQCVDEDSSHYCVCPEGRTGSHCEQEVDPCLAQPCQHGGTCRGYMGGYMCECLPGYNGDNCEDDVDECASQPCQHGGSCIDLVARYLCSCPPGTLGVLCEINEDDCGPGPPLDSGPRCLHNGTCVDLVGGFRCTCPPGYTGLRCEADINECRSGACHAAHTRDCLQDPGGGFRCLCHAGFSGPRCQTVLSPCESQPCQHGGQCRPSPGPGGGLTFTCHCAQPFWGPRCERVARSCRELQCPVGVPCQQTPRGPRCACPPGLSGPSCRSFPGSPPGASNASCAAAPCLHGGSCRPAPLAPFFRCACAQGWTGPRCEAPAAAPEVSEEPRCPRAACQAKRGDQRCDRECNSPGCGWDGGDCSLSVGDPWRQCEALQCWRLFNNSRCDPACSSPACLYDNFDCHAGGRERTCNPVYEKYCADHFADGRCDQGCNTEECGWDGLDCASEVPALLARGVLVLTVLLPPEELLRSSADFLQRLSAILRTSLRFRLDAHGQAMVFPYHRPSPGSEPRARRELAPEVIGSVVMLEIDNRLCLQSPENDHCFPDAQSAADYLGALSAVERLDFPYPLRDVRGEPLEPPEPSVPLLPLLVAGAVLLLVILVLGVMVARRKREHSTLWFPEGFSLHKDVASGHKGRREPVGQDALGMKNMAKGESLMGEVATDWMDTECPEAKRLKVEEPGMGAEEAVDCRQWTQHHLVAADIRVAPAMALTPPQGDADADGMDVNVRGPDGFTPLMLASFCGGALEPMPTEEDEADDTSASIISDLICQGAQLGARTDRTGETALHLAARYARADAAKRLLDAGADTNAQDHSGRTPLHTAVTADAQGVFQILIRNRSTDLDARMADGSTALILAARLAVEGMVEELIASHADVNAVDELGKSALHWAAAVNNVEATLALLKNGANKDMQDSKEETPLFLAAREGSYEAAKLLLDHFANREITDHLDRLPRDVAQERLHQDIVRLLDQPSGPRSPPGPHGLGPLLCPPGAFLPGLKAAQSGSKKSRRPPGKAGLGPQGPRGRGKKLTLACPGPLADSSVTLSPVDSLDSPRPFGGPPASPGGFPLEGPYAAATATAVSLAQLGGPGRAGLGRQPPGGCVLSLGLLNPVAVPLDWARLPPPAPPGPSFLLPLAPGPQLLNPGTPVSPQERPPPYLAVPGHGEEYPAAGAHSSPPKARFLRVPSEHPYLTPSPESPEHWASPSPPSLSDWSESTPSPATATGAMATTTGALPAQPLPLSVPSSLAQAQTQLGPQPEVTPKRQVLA
Sequence of Pro-neuregulin-1, membrane-bound isoform (Homo sapiens) (Q02297 whole entry, looked up, the tested form may be a part, canonical isoform): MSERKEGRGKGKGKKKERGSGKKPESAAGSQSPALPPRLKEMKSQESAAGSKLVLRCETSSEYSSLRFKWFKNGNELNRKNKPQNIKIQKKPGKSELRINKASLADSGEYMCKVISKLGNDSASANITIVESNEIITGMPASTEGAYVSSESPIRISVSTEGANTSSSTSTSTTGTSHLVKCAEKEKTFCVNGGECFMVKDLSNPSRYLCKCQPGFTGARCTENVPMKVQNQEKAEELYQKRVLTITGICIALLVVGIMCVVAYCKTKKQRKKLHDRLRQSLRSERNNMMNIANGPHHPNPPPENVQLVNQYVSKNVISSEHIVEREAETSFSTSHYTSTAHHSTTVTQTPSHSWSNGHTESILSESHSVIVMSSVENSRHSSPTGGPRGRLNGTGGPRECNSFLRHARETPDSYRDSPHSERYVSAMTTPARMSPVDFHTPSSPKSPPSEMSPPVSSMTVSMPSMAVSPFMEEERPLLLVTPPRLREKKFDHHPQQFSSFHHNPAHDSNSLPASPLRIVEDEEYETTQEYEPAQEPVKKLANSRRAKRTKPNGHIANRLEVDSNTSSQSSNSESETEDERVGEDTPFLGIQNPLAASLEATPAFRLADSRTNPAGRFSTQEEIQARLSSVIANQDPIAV
Sequence of Torsin-1A-interacting protein 2 (Homo sapiens) (Q8NFQ8 whole entry, looked up): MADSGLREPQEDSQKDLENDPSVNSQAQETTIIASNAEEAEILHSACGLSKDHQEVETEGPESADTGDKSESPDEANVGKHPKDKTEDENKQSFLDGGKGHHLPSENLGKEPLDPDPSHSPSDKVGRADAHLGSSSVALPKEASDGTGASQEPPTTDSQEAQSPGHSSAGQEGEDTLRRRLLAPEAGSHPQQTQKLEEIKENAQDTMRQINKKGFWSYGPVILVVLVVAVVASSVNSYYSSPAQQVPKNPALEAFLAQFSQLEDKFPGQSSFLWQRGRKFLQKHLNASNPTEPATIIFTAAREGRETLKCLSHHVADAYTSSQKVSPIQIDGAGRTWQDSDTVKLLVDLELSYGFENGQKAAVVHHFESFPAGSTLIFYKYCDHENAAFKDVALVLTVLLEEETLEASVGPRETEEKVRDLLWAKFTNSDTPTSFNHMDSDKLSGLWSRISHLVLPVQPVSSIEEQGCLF

For `C=CCN(CCCCC)C(=O)C(c1cccs1)N(CCOCCO)C(=O)/C=C\C(=O)O` (stereo not given), the composite z-score in test [1] was -0.192 and 0.0796; in test [2] it was 0.185 and -1.07; in test [3] it was -0.157 and -0.113; in [4], -1.26 and -0.317; in test [5], -1.84 and -1.41; in test [6] it was -0.661 and -0.969. The composite z-score in test [7] is -0.196 and -0.609; in [9] it was -1.48 and -0.675; in test [10] it was -0.0922 and -0.41; in test [11] it was -0.718 and -0.737; in [15], -0.93 and -0.573; in test [17], -0.0977 and -0.0831. Besides, the composite z-score in test [18] is -1.24 and -1.19; in [19], -1.09 and -1.06; in [20], -0.231 and -0.324. Moreover, the z-score was 0.874 (inactive) and 1.45 (inactive) in test [8]; -1.32 (inactive) and -1.53 (inactive) in [12]; -0.464 (inactive) and -0.606 (inactive) in test [13]; -0.289 (inactive) and -0.433 (inactive) in test [14]; 0.986 (inactive) and 1.18 (inactive) in test [16].

Take `CO[C@H]1COC(=O)CC=C[C@@H](C)COC(=O)[C@@H](OCc2ccccc2)C=C[C@@H]1C`: the composite z-score is -0.773 in test [1]; 1.86 in test [2]; -0.213 in test [3]; -0.68 in [4]; -1.02 in test [5]; -0.212 in [6]. Moreover, the composite z-score in [7] was 1.14; in test [9] it was -0.28; in [10], -0.0994; in test [11] it was 1.47; in test [15], -0.404; in test [17], -0.353. Also, the composite z-score in test [18] is 2.02; in test [19], -0.294; in [20], -0.135. Besides, the z-score in [8] is -0.971 (inactive); in [12], -0.744 (inactive); in [13], -1.31 (inactive); in test [14], -0.855 (inactive); in test [16], 0.973 (inactive).

`CC(C)N1CC=CC23O[C@@H]4C=CCCOC(=O)C4[C@H]2C(=O)N(C(C)CO)[C@@H]3C1=O` (stereo not given in full): the composite z-score in [1] was 0.886 and 0.781; in [2], 0.543 and -0.0534; in [3], -0.158 and -0.116; in test [4] it was -1.39 and -0.751; in test [5] it was -0.0092 and -0.882; in test [6] it was 2.21 and -0.35. The composite z-score in [7] is 0.958 and 0.694; in test [9], -0.828 and -0.509; in test [10], -0.178 and 0.0176; in test [11] it was 1.18 and -0.323; in test [15], 3.21 and -0.371; in test [17] it was -0.0911 and -0.043. In addition, the composite z-score in [18] was -1.14 and -0.975; in [19], -0.22 and -0.455; in [20], -0.317 and -0.308. Moreover, the z-score is -0.746 (inactive) and 0.0086 (inactive) in test [8]; -1.29 (inactive) and 0.11 (inactive) in test [12]; -1.18 (inactive) and -1.07 (inactive) in test [13]; -1.28 (inactive) and 0.687 (inactive) in test [14]; 2.82 (inactive) and 2.22 (inactive) in test [16].

Turning to `C=C[C@@H](OC)[C@H](O)c1ccc(O)c(F)c1`, the composite z-score in test [1] was 1.24 and 0.937; in test [2] it was -0.598 and -1.38; in test [3], -0.183 and -0.222; in [4], -0.609 and -0.315; in test [5], -1.74 and -0.398; in [6] it was -0.725 and -0.815. Further, the composite z-score is -0.564 and -0.928 in [7]; -1.4 and -1.25 in test [9]; -0.0708 and -0.175 in test [10]; -0.846 and -1.51 in [11]; -0.329 and -0.941 in test [15]; -0.257 and -0.124 in test [17]. The composite z-score in test [18] is -2.13 and -1.13; in [19], -1.37 and -0.192; in [20], -0.435 and -0.299. For the same compound, the z-score is 0.679 (inactive) and -0.707 (inactive) in [8]; 0.144 (inactive) and -3.13 (inactive) in test [12]; -1.44 (inactive) and -3.23 (inactive) in test [13]; 0.126 (inactive) and -0.692 (inactive) in [14]; 0.401 (inactive) and 1.45 (inactive) in [16].

With `C=C[C@H](OC)[C@@H](O)c1ccc(OCCO)cc1`, the composite z-score in [1] was 1.29 and 1.32; in test [2], -0.768 and -0.833; in [3], -0.219 and -0.121; in [4], -1.19 and -0.295; in [5], -1.86 and -1.69; in [6] it was -0.102 and -0.296. The composite z-score in test [7] is 0.604 and 0.0642; in test [9] it was -1.29 and -0.821; in [10], -0.405 and -0.268; in test [11], -0.801 and -0.822; in [15], -0.517 and -0.64; in test [17], -0.242 and -0.0736. Further, the composite z-score in test [18] was -2.2 and -1.82; in [19], -1.56 and -0.724; in [20] it was -0.313 and -0.314. Besides, the z-score in [8] is 0.298 (inactive) and 0.277 (inactive); in [12], -0.146 (inactive) and 0.665 (inactive); in test [13], 0.363 (inactive) and -0.412 (inactive); in test [14] it was 0.573 (inactive) and 0.329 (inactive); in [16], -0.0467 (inactive) and 0.606 (inactive).

As to `C=CCN(C(=O)C(c1cccs1)N(C(=O)/C=C\C(=O)O)C(C)(C)CO)c1ccc(OC)cc1` (stereo not given), the composite z-score in [1] was 0.865 and 0.636; in test [2], -0.709 and 0.408; in test [3], -0.204 and -0.158; in test [4] it was -1.37 and -0.882; in test [5] it was -0.907 and -1.48; in test [6] it was 1.46 and 1.42. In addition, the composite z-score was 1.36 and 0.431 in test [7]; -0.337 and -0.451 in [9]; -0.482 and -0.0645 in test [10]; -0.771 and -0.469 in test [11]; 2.03 and -0.628 in [15]; 0.388 and -0.0519 in [17]. The composite z-score is -1.23 and -1.8 in [18]; -1.37 and -0.484 in [19]; -0.24 and -0.151 in test [20]. The z-score was -0.447 (inactive) and 1.44 (inactive) in [8]; -2.87 (inactive) and -2.15 (inactive) in test [12]; -2.09 (inactive) and -2.05 (inactive) in test [13]; -2.57 (inactive) and -1.07 (inactive) in [14]; 3.5 (inactive) and 2.82 (inactive) in [16].

For the compound `C=CCN(CCCC)C(=O)C1N(c2ccc(CCO)cc2)C(=O)C2C(C(=O)O)C3C=CC21O3` (stereo not given), the composite z-score is 0.508 and 1.27 in test [1]; -1.1 and -1.66 in test [2]; -0.156 and -0.061 in test [3]; -0.883 and 0.807 in [4]; -1.32 and -0.91 in test [5]; -1.32 and -0.402 in test [6]. The composite z-score was -0.493 and 0.201 in [7]; -0.951 and -1.03 in [9]; -0.48 and -0.137 in test [10]; 0.0734 and -0.79 in test [11]; -1.07 and 0.53 in [15]; 0.113 and 0.0553 in [17]. In addition, the composite z-score was -2.44 and -3.58 in test [18]; -1.38 and -1.27 in test [19]; -0.226 and -0.317 in test [20]. For the same compound, the z-score is -0.267 (inactive) and 1.68 (inactive) in test [8]; -0.844 (inactive) and -0.115 (inactive) in test [12]; -0.261 (inactive) and -0.527 (inactive) in test [13]; -0.0659 (inactive) and 0.252 (inactive) in test [14]; 1.13 (inactive) and 2.05 (inactive) in test [16].
